For 53 molecules, activity increase over dofetilide control, less the hit threshold results are on record in PubChem BioAssay AID1835 (Johns Hopkins Ion Channel Center, 2009).

Screen size: about 2,400 compounds; about 750 (31%) were called active.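 Rule for the calls: active = median signal gain over dofetilide-blocked control wells reaching their mean plus 3 SD, so readout 1 at least 0; inactive = the rest.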 The list shows a part of the results.

The test deals with Voltage-gated inwardly rectifying potassium channel KCNH2 (Homo sapiens) (UniProt Q12809). The experiment in a line: modulators restoring hERG flux under dofetilide – cell-based, thallium flux, duplicate retest, dofetilide IC70, confirmation (AID 1835). To be noted: hERG cell line, FluxOR thallium flux, dofetilide-blocked; at 10 µM; active compounds read high.
Chain of Voltage-gated inwardly rectifying potassium channel KCNH2 (Homo sapiens) (Q12809 whole entry, looked up): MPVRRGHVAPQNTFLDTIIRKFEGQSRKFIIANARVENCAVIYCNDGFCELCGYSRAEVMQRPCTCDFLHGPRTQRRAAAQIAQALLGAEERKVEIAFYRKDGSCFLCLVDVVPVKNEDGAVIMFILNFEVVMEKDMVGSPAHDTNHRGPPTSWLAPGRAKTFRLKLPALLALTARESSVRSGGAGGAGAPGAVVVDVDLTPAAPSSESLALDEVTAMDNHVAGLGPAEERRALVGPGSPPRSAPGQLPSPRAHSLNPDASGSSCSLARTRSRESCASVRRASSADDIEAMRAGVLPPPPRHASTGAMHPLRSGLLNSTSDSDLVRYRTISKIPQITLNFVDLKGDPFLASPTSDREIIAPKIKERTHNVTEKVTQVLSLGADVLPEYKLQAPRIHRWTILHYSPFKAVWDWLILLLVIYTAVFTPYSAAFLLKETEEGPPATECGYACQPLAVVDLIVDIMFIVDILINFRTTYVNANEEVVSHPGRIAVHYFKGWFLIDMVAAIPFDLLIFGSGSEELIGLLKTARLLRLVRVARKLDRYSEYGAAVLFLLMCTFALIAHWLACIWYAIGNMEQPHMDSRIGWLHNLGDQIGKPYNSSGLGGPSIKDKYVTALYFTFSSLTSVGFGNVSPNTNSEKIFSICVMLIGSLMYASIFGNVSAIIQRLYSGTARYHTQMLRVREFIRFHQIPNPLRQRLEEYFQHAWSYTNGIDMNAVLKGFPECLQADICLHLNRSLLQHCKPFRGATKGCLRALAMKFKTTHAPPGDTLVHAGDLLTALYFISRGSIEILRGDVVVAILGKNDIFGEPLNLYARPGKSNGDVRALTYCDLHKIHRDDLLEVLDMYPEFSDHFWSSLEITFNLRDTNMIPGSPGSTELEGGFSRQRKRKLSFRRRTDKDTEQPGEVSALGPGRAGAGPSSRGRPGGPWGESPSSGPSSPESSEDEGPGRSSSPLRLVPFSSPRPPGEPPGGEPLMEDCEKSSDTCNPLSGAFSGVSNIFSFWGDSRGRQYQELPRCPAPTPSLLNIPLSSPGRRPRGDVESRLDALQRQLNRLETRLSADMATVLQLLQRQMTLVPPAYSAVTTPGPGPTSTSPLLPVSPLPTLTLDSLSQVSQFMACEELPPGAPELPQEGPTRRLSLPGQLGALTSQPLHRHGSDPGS
Consider `COCCn1nnnc1C(c1ccc(C(F)(F)F)cc1)N1CCOCC1` (stereo not drawn), for which the activity increase over dofetilide control, less the hit threshold is -20% (inactive).

For `CC(C)OC(=O)N(C)c1ccc(C(O)(C(F)(F)F)C(F)(F)F)cc1`, the activity increase over dofetilide control, less the hit threshold is -8% (inactive). `O=C(NC(=S)Nc1ccccc1N1CCCC1)c1ccc([N+](=O)[O-])cc1`: the activity increase over dofetilide control, less the hit threshold is 4% (active). In the case of `COc1ccc(N(CC(=O)N2CCN(Cc3ccccc3)CC2)S(C)(=O)=O)cc1OC`, the activity increase over dofetilide control, less the hit threshold is -3% (inactive).

With `COc1cc(OC)cc(-c2nc3ccccc3c(=O)n2OC(=O)c2ccc(Br)cc2)c1`, the activity increase over dofetilide control, less the hit threshold is -26% (inactive).

On to `Cc1ccc(C(C)NC(=O)c2ccc3c(c2)OCO3)cc1C` (stereo not drawn), for which the activity increase over dofetilide control, less the hit threshold was 0% (inactive). Turning to `Cc1nn(CCC(=O)NNC(=S)Nc2ccc(F)cc2)c(C)c1[N+](=O)[O-]`, the activity increase over dofetilide control, less the hit threshold was -24% (inactive). With `COc1cccc(OC)c1C(=O)NC(=S)N1CCN(c2ccc(C(F)(F)F)cc2[N+](=O)[O-])CC1`, the activity increase over dofetilide control, less the hit threshold is 6% (active). Then `O=c1c(O)c(-c2ccc3c(c2)OCO3)oc2ccccc12`, with 6% (active); and `Cc1nc(NC(=O)c2ccco2)sc1C(=O)O`, with -10% (inactive); and `O=S(=O)(NCc1ccc(Cl)cc1Cl)c1ccc(N2CCOCC2)nc1`, with -25% (inactive). In the case of `COc1ccc(-c2cc(C(=O)N3CCCC3)no2)cc1OC`, the activity increase over dofetilide control, less the hit threshold is 0% (inactive). As for `Cc1ccc(Cc2c[nH]c(=S)s2)cc1`, the activity increase over dofetilide control, less the hit threshold was 44% (active).

As for `CC1=CC(=O)C(C(C)C)=CC1=NC(=O)c1ccc(C)cc1`, the activity increase over dofetilide control, less the hit threshold is -36% (inactive). Then `CC(C1CC2CCC1C2)n1c(-c2cccs2)n[nH]c1=S` (stereo not drawn), with -4% (inactive). Then `O=C(N/N=C/c1ccsc1)C1CC1`, with -4% (inactive). For `O=C(COc1coc(CN2CCc3ccccc3C2)cc1=O)Nc1cccc(Cl)c1`, the activity increase over dofetilide control, less the hit threshold is -17% (inactive). Then `Brc1ccc(Nc2nc(-c3cccnc3)cs2)cc1`, with -12% (inactive); and `Cc1ccc(S(=O)(=O)N2CCOCC2)cc1NC(=O)CSc1nc2ccccc2c(=O)n1Cc1ccccc1`, with -5% (inactive). Then `O=C(CSc1nc2cc(Cl)ccc2s1)c1cc2ccccc2o1`, with 2% (active); and `O=C(NC(=S)NCc1ccc(-c2nc3ccccc3s2)cc1)c1ccco1`, with -2% (inactive). As for `Cc1ccc(-n2c(=S)[nH]c3sc4c(c3c2=O)CCC4)cc1`, the activity increase over dofetilide control, less the hit threshold is -1% (inactive). `O=C(O)c1cc(NN=C2c3ccccc3-c3ccccc32)ccc1Cl`: the activity increase over dofetilide control, less the hit threshold is -4% (inactive). Then `Cc1nn(C)c(C(=O)NC(=S)Nc2ccccc2Br)c1Cl`, with 27% (active); and `O=C(NC(=S)N1CCN(c2ccccc2)CC1)c1ccccc1`, with 16% (active); and `COc1ccc(C2CC(c3ccc(Cl)cc3Cl)Nc3nc(N)nn32)cc1OC` (stereo not drawn), with -10% (inactive). Then `Cc1ccc(-c2n[nH]c(=S)nc2-c2ccc(C)cc2)cc1`, with 13% (active). Then `Cc1cccc(/N=C/c2sc3ccccc3c2O)n1`, with -13% (inactive); and `CCOc1ccccc1NC(=S)NC(=O)c1ccco1`, with 3% (active).

On to `COc1ccccc1NC(=O)Cc1nnc(SCC(=O)Nc2nccs2)n1C`, for which the activity increase over dofetilide control, less the hit threshold was -10% (inactive). Then `Cc1cc(F)ccc1NC(=O)C1CCN(C(=O)Nc2ccccc2)CC1`, with -17% (inactive); and `CC(NC(=O)NC1CCCCC1)c1ccccc1` (stereo not drawn), with 9% (active); and `CCOc1ccc(CCNC(=O)Nc2ccccc2C)cc1OCC`, with -12% (inactive). Then `Fc1cccc(C2NN=C(c3ccccc3)S2)c1` (stereo not drawn), with -12% (inactive). As for `CCC1(c2ccccc2)NC(=S)N(c2ccc(C)c(C)c2)N1` (stereo not drawn), the activity increase over dofetilide control, less the hit threshold is 86% (active).

Turning to `COc1cccc(/C=C2/C(=O)NN(c3ccc(C)c(C)c3)C2=O)c1`, the activity increase over dofetilide control, less the hit threshold is -14% (inactive). For the molecule `O=C(N/N=C/c1ccccc1[N+](=O)[O-])c1ccc(CN2CCOCC2)cc1`, the activity increase over dofetilide control, less the hit threshold was -4% (inactive).

For `O=C(NC(=S)Nc1ccccc1)c1csnn1`, the activity increase over dofetilide control, less the hit threshold was 88% (active). As for `O=C(c1ccc(C(F)(F)F)cc1)C1CCCN(C(=O)CCc2ccncc2)C1` (stereo not drawn), the activity increase over dofetilide control, less the hit threshold is -7% (inactive). Take `N#Cc1cccc(N=c2ssnc2Cl)c1`: the activity increase over dofetilide control, less the hit threshold was -32% (inactive).

For `Cc1ccc(C)c(NC(=S)NNC(=O)c2csc3c2CCC(C)C3)c1` (stereo not drawn), the activity increase over dofetilide control, less the hit threshold was 9% (active). With `O=C(NC(=S)NC1CCCc2ccccc21)c1ccco1` (stereo not drawn), the activity increase over dofetilide control, less the hit threshold is 13% (active). Turning to `Cc1ccccc1C(=O)c1cn[nH]c1-c1ccccc1O`, the activity increase over dofetilide control, less the hit threshold is -29% (inactive).

In the case of `O=C(NC1CCCC1)C(c1ccncc1)N(Cc1ccccc1F)C(=O)c1csnn1` (stereo not drawn), the activity increase over dofetilide control, less the hit threshold was -1% (inactive). Then `O=C(Nc1cccn(Cc2c(Cl)cccc2Cl)c1=O)c1ccccc1Cl`, with -21% (inactive). Consider `CN1CCN(C(=S)NC(=O)c2ccc(C(C)(C)C)cc2)CC1`, for which the activity increase over dofetilide control, less the hit threshold is -15% (inactive). For the molecule `O=C(CN1C(=O)CSCC1=O)Nc1ccc2c(c1)OCO2`, the activity increase over dofetilide control, less the hit threshold is -6% (inactive). As to `CCc1noc(C)c1C(=O)N1CCCC(N2CCN(c3ccccc3F)CC2)C1` (stereo not drawn), the activity increase over dofetilide control, less the hit threshold was -1% (inactive). For `CCOc1ccccc1CNC(=O)CNC(=O)c1cccs1`, the activity increase over dofetilide control, less the hit threshold is -24% (inactive). Then `O=C(CCc1ccccc1Cl)Nc1ccc(S(=O)(=O)N2CCOCC2)cc1`, with -6% (inactive). Then `CC(C)c1nc2sc3c(=S)nc[nH]c3c2c2c1CCC2`, with 52% (active). As to `CC(C)c1ccc(NC(=O)C2CC3CCC2C3)cc1` (stereo not drawn), the activity increase over dofetilide control, less the hit threshold was -10% (inactive). Then `CC(C)NC(=S)NNc1nc2ccccc2s1`, with -9% (inactive).
